Records with an inconclusive call do not appear. A number with no mark means an inactive call. The source made the active and inactive calls. The call rests on the fitted dose curve; in most records, active means well fitted inhibition curve with a large enough effect; inconclusive means small, poorly fitted or top-dose-only effect; inactive means no such curve, though single readings can be large or run the other way.
These compounds were tested against Luciferin 4-monooxygenase (Photinus pyralis) (UniProt P08659) (assay: FLuc inhibitory activity for the follow-up compounds in a biochemical assay with a commercial detection reagent - BriteliteTM Plus (PerkinElmer)). Conditions: purified FLuc, Britelite Plus luminescence; series mostly up to 38.3 µM; activity change, negative = inhibition: at the top concentration.
Sequence of Luciferin 4-monooxygenase (Photinus pyralis) (P08659 whole entry, looked up): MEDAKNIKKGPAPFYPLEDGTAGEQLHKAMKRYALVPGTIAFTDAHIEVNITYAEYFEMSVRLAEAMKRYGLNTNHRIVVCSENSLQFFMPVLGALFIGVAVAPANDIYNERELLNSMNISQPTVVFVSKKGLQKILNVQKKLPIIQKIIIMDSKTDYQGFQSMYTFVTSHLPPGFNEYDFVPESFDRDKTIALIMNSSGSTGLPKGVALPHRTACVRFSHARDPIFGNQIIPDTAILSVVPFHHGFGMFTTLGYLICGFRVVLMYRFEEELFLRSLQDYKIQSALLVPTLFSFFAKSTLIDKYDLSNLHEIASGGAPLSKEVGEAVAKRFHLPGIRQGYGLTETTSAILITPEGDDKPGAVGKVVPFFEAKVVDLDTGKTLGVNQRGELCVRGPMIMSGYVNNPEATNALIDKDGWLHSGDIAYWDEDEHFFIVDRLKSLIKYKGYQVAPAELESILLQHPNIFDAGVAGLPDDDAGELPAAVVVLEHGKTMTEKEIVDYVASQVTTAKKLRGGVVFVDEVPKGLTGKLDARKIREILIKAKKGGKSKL
Text: NCGC Assay Overview: Firefly (Photinus pyralis) luciferase is one of the most commonly used transcriptional reporters. It is considered one of the more dynamically responsive reporters - that is, responsive to changes in reporter transcription - as it requires no post-translational modifications and is enzymatically active directly after protein synthesis (Wood, 1998). With no endogenous expression in mammalian cells and without the requirement of external excitation, it offers very little background signal, thus generally providing excellent signal to background for most assays. Previous profiling work to determine the prevalence of compounds that affect FLuc enzymatic activity (PubChem AID 411) identified that ~3% of the MLSMR library (then at ~72K) inhibited FLuc (Auld et al., 2008). […] Of the compounds identified in this profile that inhibited FLuc, 151 compounds were selected for further analysis, in an effort to better understand their mode of inhibiting FLuc. The assay described here was to determine the activity of the compounds in a FLuc assay that used a commercial formulation of detection reagent (BriteliteTM Plus; PerkinElmer).
NCGC Assay Protocol Summary: Reagents: Britelite Plus detection reagent; 50mM Tris acetate, pH 7.5; 10nM P. pyralis luciferase (Sigma #L9506) Control compounds used were two known firefly luciferase inhibitors (3-(5-(3-chlorophenyl)-1,2,4-oxadiazol-3-yl)benzoic acid and 5-(2-fluorophenyl)-3-phenyl-1,2,4-oxadiazole), and DMSO. Assay Summary: Three microliters of buffer containing firefly luciferase (final concentrations: 50mM Tris acetate, 10nM P. pyralis luciferase) are dispensed into each well of a Greiner white, solid-bottom 1536-well format plate using a flying reagent dispenser (FRD). These assay plates were then treated with 23nL of compound or DMSO using a Kalypsys pin tool, which allows for delivery of a 12-point intraplate titration of each compound to the assay plate (quantitative HTS), with final compound concentrations ranging from approximately ~38uM to 0.2nM. Three microliters of 2X Britelite Plus detection reagent was then delivered by FRD to each well. Luciferase activity was then measured using a ViewLux CCD imager (PerkinElmer), with an average exposure time of 2-30 seconds (2X binning, medium/high gain).
For `CCOc1ccc(C(=O)Nc2ccccc2C(=O)O)cc1`, the Potency was 3560 nM (active). `Cc1ccc(C(=O)Nc2cccc(C(=O)O)c2)cc1S(=O)(=O)N1CCCCC1` was tested, and the Potency was 2830 nM (active). In the case of `O=C(O)c1cccc(NC(=O)c2ccc(COc3ccc(Cl)cc3)cc2)c1`, the “activity change, negative = inhibition” value was 8.38%. In the case of `O=C(Cc1ccc(Cl)cc1)Nc1cccc(C(=O)Nc2ccccc2C(=O)O)c1`, the “activity change, negative = inhibition” value was 17.1%. In the case of `COc1ccc(-c2nc3ccccc3s2)cc1O`, the Potency was 711 nM (active). For `COc1cccc(-c2nc3ccccc3s2)c1`, the Potency was 5650 nM (active). `CC(C)c1ccc(C(=O)Nc2ccc(-c3nc4ccccc4s3)c(Cl)c2)cc1` was tested, and the “activity change, negative = inhibition” value was -49.5%. In the case of `Cc1ccc2sc(-c3ccc(NC(=O)c4cc(-n5cnnc5)ccc4Cl)cc3)nc2c1`, the “activity change, negative = inhibition” value was 1.78%. `COc1ccc2nc(NC(=O)c3ccc(S(=O)(=O)N4CCCC(C)C4)cc3)sc2c1` (stereo not given) was tested, and the “activity change, negative = inhibition” value was -22.2%. In the case of `NC(=O)Cc1ccc2sc(-c3ccccc3)nc2c1`, the Potency was 6340 nM (active). With `COc1ccc(CC(=O)Nc2cccc(C(=O)Nc3ccccc3C(=O)O)c2)cc1OC` the “activity change, negative = inhibition” value was -7.35%. For `Cc1ccc2sc(-c3ccc(N)cc3)nc2c1`, the Potency was 798 nM (active). With `O=C(Nc1ccccc1C(=O)O)c1cccc(S(=O)(=O)Nc2ccc(Br)cc2)c1` the “activity change, negative = inhibition” value was 14%. `O=C(Nc1ccccc1C(=O)Nc1ccccc1C(=O)O)c1ccccc1` was tested, and the “activity change, negative = inhibition” value was 2.67%. In the case of `Nc1ccccc1C(=O)Nc1cccc(C(=O)O)c1`, the Potency was 12600 nM (active). With `O=C(Nc1c(Cl)cc(Cl)cc1-c1nc2ccccc2s1)c1ccc(Br)o1` the Potency was 17900 nM (active). For `O=C(Nc1ccc(Cl)cc1-c1nc2ccccc2s1)c1ccco1`, the “activity change, negative = inhibition” value was 4.66%. With `CCOc1ccc(C(=O)Nc2cccc(C(=O)O)c2)cc1Cl` the Potency was 7110 nM (active). `O=C(O)c1cccc(NC(=O)c2ccccc2NC(=O)c2ccccc2F)c1` was tested, and the “activity change, negative = inhibition” value was -10.9%. With `O=C(O)c1cccc(NC(=O)c2ccc(S(=O)(=O)c3ccccc3)cc2)c1` the “activity change, negative = inhibition” value was -14.5%. In the case of `CC(C)(C)C(=O)Nc1ccc(-c2nc3ccccc3s2)cc1`, the Potency was 17.9 nM (active). `Cc1ccc(NS(=O)(=O)c2ccc(Cl)c(C(=O)Nc3cccc(C(=O)O)c3)c2)cc1` was tested, and the “activity change, negative = inhibition” value was 2.08%. `Cc1ccc(C(=O)O/N=C(\N)c2ccccn2)cc1` was tested, and the Potency was 28.3 nM (active). For `c1ccc2sc(-c3ccc4c(c3)OCO4)nc2c1`, the Potency was 1790 nM (active). `O=C(O)c1cccc(NC(=O)c2cccc(S(=O)(=O)N3CCc4ccccc43)c2)c1` was tested, and the “activity change, negative = inhibition” value was -7.51%. With `O=C(COC(=O)c1ccccc1[N+](=O)[O-])c1ccc2c(c1)OCO2` the Potency was 17.9 nM (active). In the case of `COc1ccc(C(=O)Nc2ccccc2C(=O)N/N=C/c2ccc(O)c(OC)c2)cc1`, the Potency was 2 nM (active). For `O=C(O)c1cccc(NC(=O)c2cccc(S(=O)(=O)Nc3cccc(F)c3)c2)c1`, the “activity change, negative = inhibition” value was -35.2%. `Cc1ccccc1C(=O)Nc1cccc(C(=O)Nc2ccccc2C(=O)O)c1` was tested, and the “activity change, negative = inhibition” value was 0.207%. `Nc1ccc2nc(-c3ccccc3)sc2c1` was tested, and the Potency was 634 nM (active). With `O=C(Nc1ccccc1C(=O)O)c1cc(S(=O)(=O)Nc2cccc(F)c2)ccc1Cl` the “activity change, negative = inhibition” value was -15.1%. With `COc1c(C)cccc1C(=O)Nc1ccc(-c2nc3ccccc3s2)c(Cl)c1` the Potency was 7110 nM (active). For `CCCC(=O)Nc1nc2ccc(OCC)cc2s1`, the Potency was 79.8 nM (active). `O=C(O)c1ccc(NC(=O)c2ccccc2NC(=O)c2ccccc2Cl)cc1` was tested, and the “activity change, negative = inhibition” value was -8.33%. `COc1ccc2nc(NC(=O)c3ccc4ncsc4c3)sc2c1` was tested, and the Potency was 25200 nM (active). With `CC(=O)Nc1cccc(-c2nc3ccccc3s2)c1C` the “activity change, negative = inhibition” value was -17.2%. With `Nc1ccc(-c2nc3ccc(C(=O)O)cc3s2)cc1` the Potency was 634 nM (active). With `CCOc1ccc2nc(NC(=O)Cc3cccs3)sc2c1` the “activity change, negative = inhibition” value was -11.8%. `CN=c1scc(-c2ccccc2F)n1/N=C/c1ccc[nH]1` was tested, and the Potency was 79.8 nM (active). In the case of `O=C(Nc1ccccc1C(=O)O)c1cccc(C(=O)Nc2ccccc2C(=O)O)c1`, the “activity change, negative = inhibition” value was -11.6%.
